# From PubChem BioAssay
# AMA1 RON2 block: inhibitors of Plasmodium falciparum AMA1-RON2 interaction. AlphaScreen AMA1-biotinylated RON2 peptide binding. Potency, µM (titrated, usually from 58.2 µM), inactives show at the top dose activity change, negative = inhibition, usual class: inhibitors. actives 0.2% (n = 360,000). AID 720542; active = well fitted inhibition curve with a large enough effect; inconclusive = small, poorly fitted or top-dose-only effect; inactive = no such curve, though single readings can be large or run the other way;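 also: potency is read from the fitted curve at half-maximal effect; 0% = vehicle wells and -100% = peptide control; nearly all actives have a fitted effect of over 45% in size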
#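 AMA1 (3D7) with his tag at 25 nM final met compounds first, then biotinylated RON2 peptide at 25 nM; detection used donor plus acceptor beads, 10 µg/mL apiece, read by AlphaScreen after 30 min at room temperature.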
# Marburg entry inh: inhibitors of Marburg virus binding or cell entry | AID 540276 | Potency, µM (series often up to 37.8 µM), for inactives: at the top dose activity change, negative = inhibition, most hits filed as inhibitors | Marburg virus pseudotyped entry inhibition, cell reporter | actives 1.8% (n = 300,000); calls by dose curve; tested in HEK293 cells; also: potency is read from the fitted curve at half-maximal effect; % is scaled to controls: 0 for no effect and ±100 for the full control effect
# Shiga inhibitor: inhibitors of Shiga toxin in Vero cells; actives 9.2% (n = 290,000); inhibition, % at 38.7 µM; Vero cells, Shiga toxin protein synthesis inhibition reporter; AID 2315; in the data active = inhibition mostly above about 28%, no sharp cut-off; inactive = mostly below about 43%; also: 0% is about no effect
# Cycloheximide cs: counter-screen for Shiga toxin inhibitors: cycloheximide protein synthesis inhibition. actives 12% (n = 300,000). AID 2314. max response, %. cell reporter, cycloheximide protein synthesis inhibition counterscreen; in the data active = max response mostly above about 13%, no sharp cut-off; inactive = mostly below about 14%; also: read at 38.3 µM for the half of the compounds with a filed dose; 0% is about no effect
# LASV entry inh: blocks Lassa virus binding to or entry into cells | Lassa virus pseudotype entry inhibition, cell reporter | actives 1.2% (n = 300,000) | Potency, µM (top dose mostly 37.9 µM), for inactives: at the top dose activity change, negative = inhibition, most hits filed as inhibitors | AID 540256; calls by dose curve; tested in HEK293 cells; also: potency is read from the fitted curve at half-maximal effect; % is scaled to controls: 0 for no effect and ±100 for the full control effect; nearly all actives have a fitted effect of over 50% in size
# An asterisk follows results filed as active; ? = inconclusive; · = not tested or not shown; ! = a repeat was not active; [ ] = dose if it differs, or a comment. This is one part of a sample in which hits are shown more often than they occur.
SMILES,AMA1 RON2 block,Marburg entry inh,Shiga inhibitor,Cycloheximide cs,LASV entry inh
CC[C@H](C)[C@@H](NC(=O)O[C@@H]1C(=O)c2cc(OC)ccc2O[C@H]1c1ccc(OC)c(Br)c1)C(=O)OC,-4%,15%[14.2 µM],-11,6,-1%
CCCn1c(/C=C/c2ccco2)nc2ccccc21,0%,-1%,7,12,-1%
Cc1cccc(C(=O)Nc2ccc3nc(SCC(=O)N4CCCC4)sc3c2)c1,·,16%[46.1 µM],·,·,-10%[46.1 µM]
COc1ccc(NC(=O)CSc2nnc3n2CCCCC3)cc1OC,-8%,·,·,·,·
Cc1cc(NC(=O)C2CC(=O)N(c3ccccc3Cl)C2)no1 (centres undefined),-11%,1%[46.1 µM],11,-2,-8%
COc1cccc(CNc2nc3nc(C)cc(C)n3n2)c1,15%,?,66,11*,5%
NNC(=O)c1c(O)c2cccc3c2n(c1=O)CCC3,41%,·,-7,-1,·
Cc1nnc(-c2ccccc2)o1,-11%,·,-1,3,·
O=C(CSc1ccc(-c2cccnc2)nn1)N1CCCc2ccccc21,·,·,-11,-1,·
O=C(CCS(=O)(=O)c1ccc(Cl)cc1)NCCN1C(=O)S/C(=C\c2ccccc2F)C1=O,5%,-23%,67*,34*,17%
CCOC(=O)C1(CCCc2ccccc2)CCN(Cc2cn(CC)nc2C)CC1,11%,8.9µM*,8,-3,?
Cc1nc2ccccc2nc(C)c1=NOCc1cccc(F)c1,-21%,?,-12,-6,2.8µM*
CC1OC(CCc2cccc(Cl)c2)Cc2[nH]c(=S)[nH]c(=O)c21 (centres undefined),101%,·,·,·,·
COc1ccc(NC(=O)n2nc(OC(=O)c3cccs3)cc2N)cc1,34%,·,51*,33*,·
COc1ccccc1-c1nc(COc2ccc(Cl)cc2Cl)no1,2%,1%,91*,52*,1%
O=C(O)C1CSC(c2coc3ccccc3c2=O)N1 (centres undefined),2%,-6%,13,14*,14%
CCN(C)C1CN(Cc2cn(Cc3ccc(C)cc3)nn2)S(=O)(=O)C1 (centres undefined),10%,·,·,·,·
Cc1nc(CS(=O)(=O)c2ccccn2)sc1C(=O)NNC(=O)c1ccccc1,-8%,?,17,-2,?
COc1ccc(O[C@H]2C=C[C@@H](c3ccccc3)O[C@H]2COC(=O)CCC(C)=NO[C@@H]2O[C@H](COC(C)=O)[C@@H](OC(C)=O)[C@H](OC(C)=O)[C@@H]2OC(C)=O)cc1,·,-23%[14.2 µM],·,·,·
COc1ccc(NC(=O)/C(C#N)=C/c2cc(C)n(-c3ccc(F)cc3)c2C)cc1,·,5%[46.1 µM],·,·,12%[46.1 µM]
CCOc1ccc(C(=O)c2cn(CC(=O)Nc3ccc4c(c3)OCCO4)c3ccc(F)cc3c2=O)cc1,·,?,·,·,-2%[46.1 µM]
N=c1oc2cc(O)ccc2cc1C(=O)Nc1ccc(F)cc1,-3%,8%[46.1 µM],43*,27*,?
Cc1ccc(C)c(NC(=O)c2ccccn2)c1,53%,8%,47*,32*,22%
CCC(C)NC(=O)c1sc2nc(C)c(C(=O)Nc3ccc(C)cc3C)c(-c3ccc(Br)cc3)c2c1N (centres undefined),·,?,·,·,7%[46.1 µM]
Cc1cccc(NC(=O)c2ccc(OC3CSC3)cc2)c1,1%,?,62*,43*,?
SMILES,AMA1 RON2 block,Marburg entry inh,Shiga inhibitor,Cycloheximide cs,LASV entry inh
COc1cc2c(c(OC)c1OC)-c1ccc(N(C)CC(OC)OC)c(=O)cc1[C@@H](NC(C)=O)CC2,8%,1µM*,14,-7,?
CC(C)CC(CSc1ccc(Br)cc1)N1CCN(CCc2ccccc2)CCC1=O (centres undefined),·,·,49*,29*,·
S=c1[nH]nc(C2CCCCC2)o1,-10%,?,0,6,6%
CCc1cccc(NC(=O)C(NS(=O)(=O)c2ccc3nc(C)sc3c2)C(C)C)c1 (centres undefined),·,-28%[46.1 µM],·,·,25%[46.1 µM]
O=C(CNC(=O)c1ccco1)NCC(=O)OCc1cccc(C(=O)Oc2ccccc2)c1,8%,18%,42*,13*,?
CCOC(=O)CC(=O)CSc1nc2ccc(C)cc2cc1C#N,24%,28%,107*,37*,0%
N/C(=N\OC(=O)COc1ccc([N+](=O)[O-])cc1)c1ccncc1,3%,24%[46.1 µM],-5,-1,15%
CC(=O)c1cccc(NC(=O)c2ccc(OC3CSC3)cc2)c1,3%,?,29,21,12%[46.1 µM]
Cc1ccc(-c2nc(CS(=O)CC(=O)NCCc3ccc(Cl)cc3)c(C)o2)cc1 (centres undefined),·,-18%[46.1 µM],·,·,?
O=c1oc(CCCO)cc2ccc(/C=C/c3cccc([N+](=O)[O-])c3)cc12,-9%,·,·,·,·
COc1ccc(C2c3[nH]c4ccccc4c3CCN2C(=O)c2ccc(=O)n(C)n2)c(F)c1 (centres undefined),0%,?,34,26*,?
O=C(O)c1ccccc1C(=O)c1ccc(N2CCCC2)c([N+](=O)[O-])c1,19%,13%[46.1 µM],1,-2,12%
CCCCN(C(=O)CSc1ncn[nH]1)c1c(N)n(Cc2ccccc2)c(=O)[nH]c1=O,5%,·,·,·,·
Cc1cc(-c2nnco2)c(C)n1-c1ccccc1,4%,?,63,37*,1%
COC(=O)C(C)(N)Cc1ccc(O)cc1 (centres undefined),15%,2.8µM*!,·,·,?
